Measured values as given in PMC11006913.
Substitutions are numbered along the chain they refer to.

Tests used:
Experiment in all cases: PBM; 200 nM protein, PBS
Conditions in all cases: dsDNA, one strand shown
VENTX [1] = biological target: T1, VENTX (Homo sapiens, UniProt O95231 78-163, R121Q)
T1 sequence: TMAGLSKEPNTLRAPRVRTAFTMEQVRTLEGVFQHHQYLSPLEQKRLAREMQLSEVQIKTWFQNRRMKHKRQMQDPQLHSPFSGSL

VENTX [2] = biological target: T2, VENTX (Homo sapiens, UniProt O95231 78-163)
T2 sequence: T1 sequence with Q44R

VENTX [3] = biological target: T3, VENTX (Homo sapiens, UniProt O95231 78-163, Y115F)
T3 sequence: T1 sequence with Y38F, Q44R

HOXB6 [4] = biological target: HOXB6 (Homo sapiens, UniProt P17509 132-218, K202E)
Sequence of HOXB6 (Homo sapiens, UniProt P17509 132-218, K202E) (P17509 132-218 K202E): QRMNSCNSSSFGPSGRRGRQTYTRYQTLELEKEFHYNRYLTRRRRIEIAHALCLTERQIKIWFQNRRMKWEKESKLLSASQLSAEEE

HOXA2 [5] = biological target: HOXA2 (Homo sapiens, UniProt O43364 129-215, R185T)
Sequence of HOXA2 (Homo sapiens, UniProt O43364 129-215, R185T) (O43364 129-215 R185T): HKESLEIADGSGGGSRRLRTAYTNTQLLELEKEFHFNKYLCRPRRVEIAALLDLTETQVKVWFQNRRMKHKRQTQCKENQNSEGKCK

ALX1 [6] = biological target: ALX1 (Homo sapiens, UniProt Q15699 118-204, L144V)
Sequence of ALX1 (Homo sapiens, UniProt Q15699 118-204, L144V) (Q15699 118-204 L144V): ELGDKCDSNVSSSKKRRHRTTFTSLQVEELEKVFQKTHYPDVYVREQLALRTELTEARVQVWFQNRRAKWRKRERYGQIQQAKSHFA

ALX3 [7] = biological target: ALX3 (Homo sapiens, UniProt O95076 139-225, N203Q)
Sequence of ALX3 (Homo sapiens, UniProt O95076 139-225, N203Q) (O95076 139-225 N203Q): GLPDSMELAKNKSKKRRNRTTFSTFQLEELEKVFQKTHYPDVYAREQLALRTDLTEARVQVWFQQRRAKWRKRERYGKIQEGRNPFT

HOXA2 [8] = biological target: HOXA2 (Homo sapiens, UniProt O43364 129-215, R185K)
Sequence of HOXA2 (Homo sapiens, UniProt O43364 129-215, R185K) (O43364 129-215 R185K): as the sequence (O43364 129-215 R185T) above, with T57K counted along it

ALX1 [9] = biological target: ALX1 (Homo sapiens, UniProt Q15699 118-204, L144R)
Sequence of ALX1 (Homo sapiens, UniProt Q15699 118-204, L144R) (Q15699 118-204 L144R): as the sequence (Q15699 118-204 L144V) above, with V27R counted along it

ALX3 [10] = biological target: ALX3 (Homo sapiens, UniProt O95076 139-225)
Sequence of ALX3 (Homo sapiens, UniProt O95076 139-225) (O95076 139-225): as the sequence (O95076 139-225 N203Q) above, with Q65N counted along it

ALX3 [11] = biological target: ALX3 (Homo sapiens, UniProt O95076 139-225, L168Q)
Sequence of ALX3 (Homo sapiens, UniProt O95076 139-225, L168Q) (O95076 139-225 L168Q): as the sequence (O95076 139-225 N203Q) above, with L30Q, Q65N counted along it

ALX3 [12] = biological target: ALX3 (Homo sapiens, UniProt O95076 139-225, L168V)
Sequence of ALX3 (Homo sapiens, UniProt O95076 139-225, L168V) (O95076 139-225 L168V): as the sequence (O95076 139-225 N203Q) above, with L30V, Q65N counted along it

HOXA2 [13] = biological target: HOXA2 (Homo sapiens, UniProt O43364 129-215, Y150S)
Sequence of HOXA2 (Homo sapiens, UniProt O43364 129-215, Y150S) (O43364 129-215 Y150S): as the sequence (O43364 129-215 R185T) above, with Y22S, T57R counted along it

ALX1 [14] = biological target: ALX1 (Homo sapiens, UniProt Q15699 118-204)
Sequence of ALX1 (Homo sapiens, UniProt Q15699 118-204) (Q15699 118-204): as the sequence (Q15699 118-204 L144V) above, with V27L counted along it

ALX3 [15] = biological target: ALX3 (Homo sapiens, UniProt O95076 139-225, N203S)
Sequence of ALX3 (Homo sapiens, UniProt O95076 139-225, N203S) (O95076 139-225 N203S): as the sequence (O95076 139-225 N203Q) above, with Q65S counted along it

HOXA2 [16] = biological target: HOXA2 (Homo sapiens, UniProt O43364 129-215)
Sequence of HOXA2 (Homo sapiens, UniProt O43364 129-215) (O43364 129-215): as the sequence (O43364 129-215 R185T) above, with T57R counted along it

HOXB6 [17] = biological target: HOXB6 (Homo sapiens, UniProt P17509 132-218)
Sequence of HOXB6 (Homo sapiens, UniProt P17509 132-218) (P17509 132-218): as the sequence (P17509 132-218 K202E) above, with E71K counted along it

MSX2 [18] = biological target: MSX2 (Homo sapiens, UniProt P35548 130-214, R199I)
Sequence of MSX2 (Homo sapiens, UniProt P35548 130-214, R199I) (P35548 130-214 R199I): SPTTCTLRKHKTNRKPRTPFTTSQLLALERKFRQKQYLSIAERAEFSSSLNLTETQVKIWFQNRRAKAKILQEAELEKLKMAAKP

MSX2 [19] = biological target: MSX2 (Homo sapiens, UniProt P35548 130-214)
Sequence of MSX2 (Homo sapiens, UniProt P35548 130-214) (P35548 130-214): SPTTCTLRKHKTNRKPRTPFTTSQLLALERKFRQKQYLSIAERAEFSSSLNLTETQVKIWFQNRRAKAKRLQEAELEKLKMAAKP

MSX2 [20] = biological target: MSX2 (Homo sapiens, UniProt P35548 130-214, F161Y)
Sequence of MSX2 (Homo sapiens, UniProt P35548 130-214, F161Y) (P35548 130-214 F161Y): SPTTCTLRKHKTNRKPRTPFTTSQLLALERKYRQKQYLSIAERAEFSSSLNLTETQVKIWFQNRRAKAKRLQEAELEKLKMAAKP

HOXB9 [21] = biological target: HOXB9 (Homo sapiens, UniProt P17482 171-250, T197M)
Sequence of HOXB9 (Homo sapiens, UniProt P17482 171-250, T197M) (P17482 171-250 T197M): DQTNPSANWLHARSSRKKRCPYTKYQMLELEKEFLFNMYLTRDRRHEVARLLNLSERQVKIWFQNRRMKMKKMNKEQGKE

HOXC9 [22] = biological target: HOXC9 (Homo sapiens, UniProt P31274 178-260, K195R)
Sequence of HOXC9 (Homo sapiens, UniProt P31274 178-260, K195R) (P31274 178-260 K195R): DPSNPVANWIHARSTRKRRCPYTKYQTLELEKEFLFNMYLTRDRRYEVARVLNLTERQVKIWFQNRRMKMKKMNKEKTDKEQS

HOXA7 [23] = biological target: HOXA7 (Homo sapiens, UniProt P31268 116-202)
Sequence of HOXA7 (Homo sapiens, UniProt P31268 116-202) (P31268 116-202): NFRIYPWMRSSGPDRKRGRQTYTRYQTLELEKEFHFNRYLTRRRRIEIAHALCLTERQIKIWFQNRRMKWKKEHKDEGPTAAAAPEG

HOXC10 [24] = biological target: HOXC10 (Homo sapiens, UniProt Q9NYD6 254-340)
Sequence of HOXC10 (Homo sapiens, UniProt Q9NYD6 254-340) (Q9NYD6 254-340): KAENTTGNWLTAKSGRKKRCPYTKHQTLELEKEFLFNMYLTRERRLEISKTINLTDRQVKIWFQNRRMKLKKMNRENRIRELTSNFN

HOXB9 [25] = biological target: HOXB9 (Homo sapiens, UniProt P17482 171-250)
Sequence of HOXB9 (Homo sapiens, UniProt P17482 171-250) (P17482 171-250): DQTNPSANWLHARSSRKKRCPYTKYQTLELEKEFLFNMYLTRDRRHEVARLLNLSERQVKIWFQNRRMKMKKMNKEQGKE

HOXC9 [26] = biological target: HOXC9 (Homo sapiens, UniProt P31274 178-260)
Sequence of HOXC9 (Homo sapiens, UniProt P31274 178-260) (P31274 178-260): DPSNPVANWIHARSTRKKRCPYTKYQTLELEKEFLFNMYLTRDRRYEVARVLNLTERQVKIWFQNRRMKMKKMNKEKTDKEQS

HOXD13 [27] = biological target: HOXD13 (Homo sapiens, UniProt P35453 263-343, T313R)
Sequence of HOXD13 (Homo sapiens, UniProt P35453 263-343, T313R) (P35453 263-343 T313R): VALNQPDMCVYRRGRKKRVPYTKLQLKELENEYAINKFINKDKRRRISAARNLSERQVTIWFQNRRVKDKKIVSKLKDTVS

HOXC9 [28] = biological target: HOXC9 (Homo sapiens, UniProt P31274 178-260, R193K)
Sequence of HOXC9 (Homo sapiens, UniProt P31274 178-260, R193K) (P31274 178-260 R193K): as the sequence (P31274 178-260) above, with R16K counted along it

HOXD13 [29] = biological target: HOXD13 (Homo sapiens, UniProt P35453 263-343)
Sequence of HOXD13 (Homo sapiens, UniProt P35453 263-343) (P35453 263-343): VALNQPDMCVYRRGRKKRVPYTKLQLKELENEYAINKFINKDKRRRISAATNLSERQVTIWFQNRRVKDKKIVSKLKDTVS

HOXC10 [30] = biological target: HOXC10 (Homo sapiens, UniProt Q9NYD6 254-340, K271E)
Sequence of HOXC10 (Homo sapiens, UniProt Q9NYD6 254-340, K271E) (Q9NYD6 254-340 K271E): as the sequence (Q9NYD6 254-340) above, with K18E counted along it

VAX1 [31] = biological target: VAX1 (Homo sapiens, UniProt Q5SQQ9 86-172)
Sequence of VAX1 (Homo sapiens, UniProt Q5SQQ9 86-172) (Q5SQQ9 86-172): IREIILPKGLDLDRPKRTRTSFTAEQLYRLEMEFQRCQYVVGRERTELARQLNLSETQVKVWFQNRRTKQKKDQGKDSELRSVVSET

HOXD13 [32] = biological target: HOXD13 (Homo sapiens, UniProt P35453 263-343, T313A)
Sequence of HOXD13 (Homo sapiens, UniProt P35453 263-343, T313A) (P35453 263-343 T313A): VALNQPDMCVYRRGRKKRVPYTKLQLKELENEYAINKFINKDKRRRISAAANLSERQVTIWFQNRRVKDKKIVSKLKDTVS

HOXB9 [33] = biological target: HOXB9 (Homo sapiens, UniProt P17482 171-250, R186Q)
Sequence of HOXB9 (Homo sapiens, UniProt P17482 171-250, R186Q) (P17482 171-250 R186Q): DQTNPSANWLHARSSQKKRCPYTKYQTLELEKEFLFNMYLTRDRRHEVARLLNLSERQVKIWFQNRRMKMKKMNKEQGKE

HOXC9 [34] = biological target: HOXC9 (Homo sapiens, UniProt P31274 178-260, R222W)
Sequence of HOXC9 (Homo sapiens, UniProt P31274 178-260, R222W) (P31274 178-260 R222W): as the sequence (P31274 178-260) above, with R45W counted along it

VAX1 [35] = biological target: VAX1 (Homo sapiens, UniProt Q5SQQ9 86-172, T142I)
Sequence of VAX1 (Homo sapiens, UniProt Q5SQQ9 86-172, T142I) (Q5SQQ9 86-172 T142I): as the sequence (Q5SQQ9 86-172) above, with T57I counted along it

HOXA7 [36] = biological target: HOXA7 (Homo sapiens, UniProt P31268 116-202, W177C)
Sequence of HOXA7 (Homo sapiens, UniProt P31268 116-202, W177C) (P31268 116-202 W177C): as the sequence (P31268 116-202) above, with W62C counted along it

HOXA4 [37] = biological target: HOXA4 (Homo sapiens, UniProt Q00056 201-287, W262F)
Sequence of HOXA4 (Homo sapiens, UniProt Q00056 201-287, W262F) (Q00056 201-287 W262F): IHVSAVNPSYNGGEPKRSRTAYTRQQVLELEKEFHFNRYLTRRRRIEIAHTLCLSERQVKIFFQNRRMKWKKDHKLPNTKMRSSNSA

VAX1 [38] = biological target: VAX1 (Homo sapiens, UniProt Q5SQQ9 86-172, K157R)
Sequence of VAX1 (Homo sapiens, UniProt Q5SQQ9 86-172, K157R) (Q5SQQ9 86-172 K157R): as the sequence (Q5SQQ9 86-172) above, with K72R counted along it

HOXA4 [39] = biological target: HOXA4 (Homo sapiens, UniProt Q00056 201-287, W262R)
Sequence of HOXA4 (Homo sapiens, UniProt Q00056 201-287, W262R) (Q00056 201-287 W262R): as the sequence (Q00056 201-287 W262F) above, with F62R counted along it

HOXA4 [40] = biological target: HOXA4 (Homo sapiens, UniProt Q00056 201-287, R217L)
Sequence of HOXA4 (Homo sapiens, UniProt Q00056 201-287, R217L) (Q00056 201-287 R217L): as the sequence (Q00056 201-287 W262F) above, with R17L, F62W counted along it

PITX2 = PITX2 (Homo sapiens, UniProt Q99697 72-157)
HOXA4 [41] = biological target: HOXA4 (Homo sapiens, UniProt Q00056 201-287)
Sequence of HOXA4 (Homo sapiens, UniProt Q00056 201-287) (Q00056 201-287): as the sequence (Q00056 201-287 W262F) above, with F62W counted along it

Sequence: GCCCAGGC
- binding signal (VENTX [1]): 7.88 upbm affinity estimate (log intensity, higher = more binding, comparable within an allelic series)
- binding signal (VENTX [2]): 7.61 upbm affinity estimate (log intensity, higher = more binding, comparable within an allelic series)
- binding signal (VENTX [3]): 7.8 upbm affinity estimate (log intensity, higher = more binding, comparable within an allelic series)
- binding signal (HOXB6 [4]): 8.91 upbm affinity estimate (log intensity, higher = more binding, comparable within an allelic series)
- binding signal (HOXA2 [5]): 6.96 upbm affinity estimate (log intensity, higher = more binding, comparable within an allelic series)
- binding signal (ALX1 [6]): 6.2 upbm affinity estimate (log intensity, higher = more binding, comparable within an allelic series)
- binding signal (ALX3 [7]): 7.68 upbm affinity estimate (log intensity, higher = more binding, comparable within an allelic series)
- binding signal (HOXA2 [8]): 10 upbm affinity estimate (log intensity, higher = more binding, comparable within an allelic series)
- binding signal (ALX1 [9]): 6.3 upbm affinity estimate (log intensity, higher = more binding, comparable within an allelic series)
- binding signal (ALX3 [10]): 7.31 upbm affinity estimate (log intensity, higher = more binding, comparable within an allelic series)
- binding signal (ALX3 [11]): 7.59 upbm affinity estimate (log intensity, higher = more binding, comparable within an allelic series)
- binding signal (ALX3 [12]): 7.69 upbm affinity estimate (log intensity, higher = more binding, comparable within an allelic series)
- binding signal (HOXA2 [13]): 10.3 upbm affinity estimate (log intensity, higher = more binding, comparable within an allelic series)
- binding signal (ALX1 [14]): 6.12 upbm affinity estimate (log intensity, higher = more binding, comparable within an allelic series)
- binding signal (ALX3 [15]): 7.71 upbm affinity estimate (log intensity, higher = more binding, comparable within an allelic series)
- binding signal (HOXA2 [16]): 7.01 upbm affinity estimate (log intensity, higher = more binding, comparable within an allelic series)
- binding signal (HOXB6 [17]): 8.63 upbm affinity estimate (log intensity, higher = more binding, comparable within an allelic series)

Sequence: CCGCGGTC
- binding signal (VENTX [1]): 7.69 upbm affinity estimate (log intensity, higher = more binding, comparable within an allelic series)
- binding signal (VENTX [2]): 7.87 upbm affinity estimate (log intensity, higher = more binding, comparable within an allelic series)
- binding signal (VENTX [3]): 7.89 upbm affinity estimate (log intensity, higher = more binding, comparable within an allelic series)
- binding signal (MSX2 [18]): 9.33 upbm affinity estimate (log intensity, higher = more binding, comparable within an allelic series)
- binding signal (MSX2 [19]): 9.33 upbm affinity estimate (log intensity, higher = more binding, comparable within an allelic series)
- binding signal (MSX2 [20]): 9.33 upbm affinity estimate (log intensity, higher = more binding, comparable within an allelic series)

Sequence: GCTTATTA
- binding signal (VENTX [1]): 10.2 upbm affinity estimate (log intensity, higher = more binding, comparable within an allelic series)
- binding signal (VENTX [2]): 10.8 upbm affinity estimate (log intensity, higher = more binding, comparable within an allelic series)
- binding signal (VENTX [3]): 10.3 upbm affinity estimate (log intensity, higher = more binding, comparable within an allelic series)
- binding signal (HOXA2 [5]): 10.9 upbm affinity estimate (log intensity, higher = more binding, comparable within an allelic series)
- binding signal (HOXA2 [8]): 12.2 upbm affinity estimate (log intensity, higher = more binding, comparable within an allelic series)
- binding signal (HOXA2 [13]): 10.7 upbm affinity estimate (log intensity, higher = more binding, comparable within an allelic series)
- binding signal (HOXA2 [16]): 10.7 upbm affinity estimate (log intensity, higher = more binding, comparable within an allelic series)

Sequence: CCATTAAA
- binding signal (HOXB9 [21]): 10.1 upbm affinity estimate (log intensity, higher = more binding, comparable within an allelic series)
- binding signal (HOXC9 [22]): 13 upbm affinity estimate (log intensity, higher = more binding, comparable within an allelic series)
- binding signal (HOXA7 [23]): 11.5 upbm affinity estimate (log intensity, higher = more binding, comparable within an allelic series)
- binding signal (HOXC10 [24]): 12.5 upbm affinity estimate (log intensity, higher = more binding, comparable within an allelic series)
- binding signal (HOXB6 [4]): 9.87 upbm affinity estimate (log intensity, higher = more binding, comparable within an allelic series)
- binding signal (HOXB9 [25]): 12.4 upbm affinity estimate (log intensity, higher = more binding, comparable within an allelic series)
- binding signal (HOXC9 [26]): 13.1 upbm affinity estimate (log intensity, higher = more binding, comparable within an allelic series)
- binding signal (HOXD13 [27]): 10.6 upbm affinity estimate (log intensity, higher = more binding, comparable within an allelic series)
- binding signal (HOXC9 [28]): 13 upbm affinity estimate (log intensity, higher = more binding, comparable within an allelic series)
- binding signal (HOXD13 [29]): 11.9 upbm affinity estimate (log intensity, higher = more binding, comparable within an allelic series)
- binding signal (HOXC10 [30]): 12.2 upbm affinity estimate (log intensity, higher = more binding, comparable within an allelic series)
- binding signal (VAX1 [31]): 12.2 upbm affinity estimate (log intensity, higher = more binding, comparable within an allelic series)
- binding signal (HOXD13 [32]): 11.6 upbm affinity estimate (log intensity, higher = more binding, comparable within an allelic series)
- binding signal (HOXB9 [33]): 12.2 upbm affinity estimate (log intensity, higher = more binding, comparable within an allelic series)
- binding signal (HOXC9 [34]): 11.1 upbm affinity estimate (log intensity, higher = more binding, comparable within an allelic series)
- binding signal (VAX1 [35]): 11.9 upbm affinity estimate (log intensity, higher = more binding, comparable within an allelic series)
- binding signal (HOXA7 [36]): 8.59 upbm affinity estimate (log intensity, higher = more binding, comparable within an allelic series)
- binding signal (HOXA4 [37]): 10.9 upbm affinity estimate (log intensity, higher = more binding, comparable within an allelic series)
- binding signal (VAX1 [38]): 11.8 upbm affinity estimate (log intensity, higher = more binding, comparable within an allelic series)
- binding signal (HOXB6 [17]): 12 upbm affinity estimate (log intensity, higher = more binding, comparable within an allelic series)

Sequence: ATTAACGA
- binding signal (HOXB9 [21]): 10 upbm affinity estimate (log intensity, higher = more binding, comparable within an allelic series)
- binding signal (HOXA4 [39]): 10.6 upbm affinity estimate (log intensity, higher = more binding, comparable within an allelic series)
- binding signal (HOXC9 [22]): 12.6 upbm affinity estimate (log intensity, higher = more binding, comparable within an allelic series)
- binding signal (HOXC10 [24]): 12.2 upbm affinity estimate (log intensity, higher = more binding, comparable within an allelic series)
- binding signal (VENTX [3]): 11.5 upbm affinity estimate (log intensity, higher = more binding, comparable within an allelic series)
- binding signal (HOXA2 [5]): 12.4 upbm affinity estimate (log intensity, higher = more binding, comparable within an allelic series)
- binding signal (HOXA4 [40]): 12 upbm affinity estimate (log intensity, higher = more binding, comparable within an allelic series)
- binding signal (HOXC9 [26]): 12.5 upbm affinity estimate (log intensity, higher = more binding, comparable within an allelic series)
- binding signal (PITX2): 10.7 upbm affinity estimate (log intensity, higher = more binding, comparable within an allelic series)
- binding signal (HOXC9 [28]): 12.5 upbm affinity estimate (log intensity, higher = more binding, comparable within an allelic series)
- binding signal (HOXA2 [8]): 13.3 upbm affinity estimate (log intensity, higher = more binding, comparable within an allelic series)
- binding signal (HOXA4 [41]): 13.6 upbm affinity estimate (log intensity, higher = more binding, comparable within an allelic series)
- binding signal (HOXC10 [30]): 12.1 upbm affinity estimate (log intensity, higher = more binding, comparable within an allelic series)
- binding signal (HOXC9 [34]): 10.9 upbm affinity estimate (log intensity, higher = more binding, comparable within an allelic series)
- binding signal (HOXA2 [13]): 10.9 upbm affinity estimate (log intensity, higher = more binding, comparable within an allelic series)
- binding signal (HOXA4 [37]): 11.4 upbm affinity estimate (log intensity, higher = more binding, comparable within an allelic series)
- binding signal (HOXA2 [16]): 12 upbm affinity estimate (log intensity, higher = more binding, comparable within an allelic series)

Sequence: AGTTATCC
- binding signal (VENTX [1]): 9.65 upbm affinity estimate (log intensity, higher = more binding, comparable within an allelic series)
- binding signal (VENTX [2]): 10.1 upbm affinity estimate (log intensity, higher = more binding, comparable within an allelic series)
- binding signal (HOXA4 [41]): 11.1 upbm affinity estimate (log intensity, higher = more binding, comparable within an allelic series)
